# Compound activity (PubChem)
# HT1080 IDH1KD tx: HT-1080 IDH1 knockdown cell toxicity (counter line); HT-1080 IDH1 knockdown viability, ATP luminescence, 48 h; hit rate 2% among 360,000; Potency, µM (series often up to 46.1 µM), for inactives: at the top dose activity, negative = toxicity, most hits filed as cytotoxic; AID 686971;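 also: 0% = DMSO wells and -100% = cell-free medium wells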
#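 CellTiter-Glo luminescence after 48 h compound exposure at 37 degrees C of IDH1-knockdown HT-1080 cells in 5% FBS RPMI. %Activity scaled between DMSO wells and cell-free media wells, with curves fitted and assigned curve classes.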
# KB-V1 MDR tox: KB-V1 MDR subline cytotoxicity; hit rate 3.4% among 400,000; Potency, µM (highest dose often 46.1 µM), hits mostly cytotoxic; KB-V1 MDR cells viability, CellTiter-Glo, 72 h; also: % is scaled to controls: 0 for no effect and ±100 for the full control effect; nearly all actives have a fitted effect of over 60% in size
#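 KB-V1 cells (P-gp-expressing MDR subline of KB-3-1) in phenol-red-free DMEM with 10% FBS were exposed to library compounds over a concentration series for 72 h at 37 degrees C. Viability read by CellTiter-Glo luminescence; concentration-effect curves fitted after normalization.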
# MCF10A rereplic: DNA re-replication induction in MCF 10a cells; MCF 10A DNA re-replication, Hoechst nuclear intensity, 48 h; AID 624296; Potency, µM (series often up to 46.1 µM), inactives show top-dose activity, positive = re-replication, actives largely listed as activators; hit rate 2.9% among 350,000; also: % of control where 0% means no effect; nearly all actives have a fitted effect of over 50% in size
# HT1080-NT tox: kills 2HG-producing HT-1080-NT fibrosarcoma cells; Potency, µM (highest dose often 46.1 µM), without a hit: top-dose activity, negative = less viability, most hits filed as cytotoxic; hit rate 1.6% among 360,000; AID 686970; HT-1080-NT fibrosarcoma viability, CellTiter-Glo ATP luminescence, 48 h;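 also: NT is the 2HG producing partner of a matched IDH1 knockdown line; 0% = DMSO-treated cells and -100% = media-only wells without cells; nearly all actives have a fitted effect of over 55% in size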
#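 HT-1080-NT fibrosarcoma cells (2HG-overproducing), 750 cells/well in RPMI with 5% FBS, dosed after 2 h and incubated 48 h at 37C. CellTiter-Glo luminescence normalized to DMSO and no-cell wells; concentration-response curves fitted and classed.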
# SW480 rereplic: inducers of DNA re-replication in SW480 colon cancer cells; SW480 DNA re-replication, Hoechst DNA content imaging, 48 h; hit rate 1.8% among 340,000; Potency, µM (titrated, usually from 46.1 µM), inactives show at the top dose re-replication activation, usual class: activators; also: % of control where 0% means no effect; nearly all actives have a fitted effect of over 55% in size
#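 DNA re-replication was detected as more nuclei of elevated Hoechst intensity after 48 hr exposure to compound (23 nL pinned per well of 250 cells).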
# KB-3-1 tox: KB-3-1 parental cell cytotoxicity; hit rate 1.4% among 400,000; Potency, µM (top dose mostly 46.1 µM), actives largely listed as cytotoxic; KB-3-1 viability, CellTiter-Glo ATP luminescence, 72 h; AID 1347075; also: % is scaled to controls: 0 for no effect and ±100 for the full control effect; nearly all actives have a fitted effect of over 60% in size
#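 Multi-concentration cytotoxicity screen in KB-3-1 cells grown in DMEM lacking phenol red with 10% FBS. After 72 h at 37 °C with compound, ATP-dependent luminescence was recorded.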
# * hit, by the source's call; i = inactive; u = inconclusive; x = not tested or not shown; [ ] = remark or other dose. This is a sample that favours compounds with a hit; in the whole collection about 8% have one here. Calls follow the shape of the dose curve; as a rule, active = well fitted curve in the direction sought with a large enough effect; inconclusive = small, poorly fitted or top-dose-only effect, or another doubt; inactive = no such curve, though single readings can be large; an effect the other way counts as inactive or inconclusive. Potency is read from the fitted curve at half-maximal effect.
SMILES,HT1080 IDH1KD tx,KB-V1 MDR tox,MCF10A rereplic,HT1080-NT tox,SW480 rereplic,KB-3-1 tox
COc1ccc(C2(C)NC(=O)N(CC(=O)Nc3ccc(-c4nc5ccc(C)cc5s4)cc3)C2=O)cc1 (stereo not given),-7%,i,18µM*,2%,u,i
Cc1ccccc1NC(=S)NC(C)CCc1ccccc1 (stereo not given),8%,i,-2%,-1%,6%,i
COc1ccccc1N(C(C)=O)C1=C(Cl)C(=O)c2ccccc2C1=O,7.3µM*,i,x,18µM*,x,i
O=C(COc1ccccc1)N1CCN(c2nnc(-c3ccccc3)c3ccccc23)CC1,-23%,4.1µM*,9%,u,-1%,u
CCOC(=O)CSc1nc2ccc(NC(=O)c3ccccc3F)cc2s1,x,i,x,x,x,i
CC1=CC(=O)N(c2cccc3c(N4C(=O)C=C(C)C4=O)cccc23)C1=O,26µM*,i,u,1%,13µM*,u
COc1ccc(NCc2ccccc2-c2nnc(-c3ccccc3)o2)cc1Cl,x,u,x,x,x,i
COc1ccccc1NC(=O)Nc1cnccn1,14%,4.1µM*,2%,14%,-3%,u
COc1ccc(OC)c(C2=NOC(C(=O)N3CCCc4ccccc43)C2)c1 (stereo not given),-1%,16µM*,u,0%,-2%,i
CC1CCN(S(=O)(=O)c2ccc3c(c2)N(CC(=O)NC(C)c2ccccc2)C(=O)CS3)CC1 (stereo not given),x,i,x,x,x,i
O=C1CCC2(CC1)NC(=O)N(c1ccccc1)N2,8.2µM*,i,24%,u,1%,i
Cc1cccnc1C(NC(=O)C1CCN(CCCc2ccccc2)CC1)c1ccc(Cl)cc1 (stereo not given),u,i,x,26µM*,x,i
Cn1c(C(=O)OC(C(=O)NC2CCCC2)c2cccnc2)cc2sccc21 (stereo not given),-8%,u,10µM*,2%,u,i
Cc1cc2nc(-c3ccc(OCc4ccccc4F)cc3)cc(C(F)(F)F)n2n1,x,u,x,x,x,i
CN(CC(=O)NCCc1ccc(S(N)(=O)=O)cc1)CC(=O)Nc1ccccc1Cl,-1%,i,-5%,0%,-3%,i
COCCCNC(=O)C1CCN(c2cc(C)nc3c(-c4ccc(Cl)cc4)c(C)nn23)CC1,x,i,x,x,x,i
CSC1=NSC2=NC(=O)/C(=C\c3cccs3)C(=N)N12,-24%,4.6µM*,u,-21%,-13%,u
O=C(c1ccc2c(c1)N(Cc1ccccc1)C(=O)c1ccccc1S2)N1CCCC1,2%,2.3µM*,17%,9%,-8%,i
CCOc1ccc(CNCc2c(C(=O)O)c(C)n(Cc3ccc(F)cc3Cl)c2C)cc1,x,i,x,x,x,i
Cc1cccc(NC(=O)C(=O)NCCc2csc(-c3ccc(F)cc3)n2)c1C,x,i,x,x,x,i
CN(Cc1ccc(Cl)c(Cl)c1)C(=O)c1cccc(S(=O)(=O)N2CCN(Cc3ccccc3)CC2)c1,-18%,i,29%,-20%,-34%,9.2µM*
Cc1ccc(Nc2cc(C)nc3nncn23)c(C)c1,x,i,x,x,x,i
Cc1ccc(NCC(=O)N/N=C\c2ccc([N+](=O)[O-])o2)cc1,1%[9.24 µM],u,5%,u,-4%,i
CC(/C=N/NC(=O)c1cc(-c2ccccc2)nc2ccccc12)=C\c1ccco1,u,7.3µM*,u,u,8.2µM*,4.1µM*
CCn1ccc2c(OCC(=O)Nc3ccccc3C(F)(F)F)cccc2c1=O,x,u,x,x,x,i
